Measurements as given in the supplement of paper PMC13380429.
Unmarked numbers belong to inactive results.

System: Vero E6 infected with SARS-CoV-2
Test: inhibition of SARS-CoV-2 cytopathic effect; higher = more antiviral protection, active = above 15
Conditions: 48 h

## CCCCCCCCc1ccc(CCC(N)(CO)CO)cc1 [fingolimod]
1 nM
  inhibition of SARS-CoV-2 cytopathic effect: 0%
8.33 nM
  inhibition of SARS-CoV-2 cytopathic effect: 2.1%
100 nM
  inhibition of SARS-CoV-2 cytopathic effect: -0.53%
833.33 nM
  inhibition of SARS-CoV-2 cytopathic effect: -4%
10000 nM
  inhibition of SARS-CoV-2 cytopathic effect: 15.2% (active)

## CCN(CCNC(=O)Nc1ccccc1Br)c1cccc(C)c1
1 nM
  inhibition of SARS-CoV-2 cytopathic effect: -0.09%
8.33 nM
  inhibition of SARS-CoV-2 cytopathic effect: 2.65%
100 nM
  inhibition of SARS-CoV-2 cytopathic effect: -0.41%
833.33 nM
  inhibition of SARS-CoV-2 cytopathic effect: -0.7%
10000 nM
  inhibition of SARS-CoV-2 cytopathic effect: 0.98%

## Clc1ccc(C(c2ccc(Cl)cc2)C(Cl)(Cl)Cl)cc1
1 nM
  inhibition of SARS-CoV-2 cytopathic effect: 1.71%
8.33 nM
  inhibition of SARS-CoV-2 cytopathic effect: 4.86%
100 nM
  inhibition of SARS-CoV-2 cytopathic effect: 0.57%
833.33 nM
  inhibition of SARS-CoV-2 cytopathic effect: -1.73%
10000 nM
  inhibition of SARS-CoV-2 cytopathic effect: -1.33%

## O=C(C(c1ccccc1)c1ccccc1)N1CCN(CC(O)COc2cccc3ncccc23)CC1 (stereo not given) [dofequidar]
1 nM
  inhibition of SARS-CoV-2 cytopathic effect: -0.98%
8.33 nM
  inhibition of SARS-CoV-2 cytopathic effect: 4.84%
100 nM
  inhibition of SARS-CoV-2 cytopathic effect: -1.1%
833.33 nM
  inhibition of SARS-CoV-2 cytopathic effect: -0.87%
10000 nM
  inhibition of SARS-CoV-2 cytopathic effect: 1.44%

## O=C(Nc1ccc(C(=O)O)c(O)c1)c1ccccc1 [benzoylpas]
1 nM
  inhibition of SARS-CoV-2 cytopathic effect: 0.82%
8.33 nM
  inhibition of SARS-CoV-2 cytopathic effect: -2.28%
100 nM
  inhibition of SARS-CoV-2 cytopathic effect: 0.45%
833.33 nM
  inhibition of SARS-CoV-2 cytopathic effect: -0.08%
10000 nM
  inhibition of SARS-CoV-2 cytopathic effect: -0.85%

## CCCOc1ccc(C(=O)OCCN(CC)CC)cc1N [proxymetacaine]
1 nM
  inhibition of SARS-CoV-2 cytopathic effect: 1.69%
8.33 nM
  inhibition of SARS-CoV-2 cytopathic effect: 1.71%
100 nM
  inhibition of SARS-CoV-2 cytopathic effect: 2.25%
833.33 nM
  inhibition of SARS-CoV-2 cytopathic effect: 0.25%
10000 nM
  inhibition of SARS-CoV-2 cytopathic effect: 2%

## C[C@]12CC[C@H](O)CC1=CC[C@@H]1[C@@H]2CC[C@]2(C)C(=O)CC[C@@H]12
1 nM
  inhibition of SARS-CoV-2 cytopathic effect: 1.25%
8.33 nM
  inhibition of SARS-CoV-2 cytopathic effect: 0.45%
100 nM
  inhibition of SARS-CoV-2 cytopathic effect: 0.19%
833.33 nM
  inhibition of SARS-CoV-2 cytopathic effect: 5.63%
10000 nM
  inhibition of SARS-CoV-2 cytopathic effect: 1.12%

## CC1=CC[C@@H](C(C)(C)O)C[C@@H]1O [sobrepin]
1 nM
  inhibition of SARS-CoV-2 cytopathic effect: -10%
8.33 nM
  inhibition of SARS-CoV-2 cytopathic effect: -11.1%
100 nM
  inhibition of SARS-CoV-2 cytopathic effect: -11.4%
833.33 nM
  inhibition of SARS-CoV-2 cytopathic effect: -13.5%
10000 nM
  inhibition of SARS-CoV-2 cytopathic effect: -10.4%
